The values that follow come from the supplement of paper PMC7411054.

Common to all, as to conditions: treatment time: 24 h
Test [1] concerns A549-ACTB-RAB5A. Put plainly: lowest phenotypically active concentration; higher = less potent. In a few lines: (§1)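 Two criteria together defined phenotypic activity: deviation and reproducibility. Deviation meant ≥3 of 4 wells beyond the 95th percentile of Euclidean distances in solvent control wells, and reproducibility meant a median replicate Pearson correlation above the 95th percentile of non-replicates. Wells had been treated for 24 h at 0.3, 1, 3 or 9 µM in fifteen gene-edited A549, HepG2 and WPMY1 reporter lines before live imaging.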

Test [2] has as its system A549-GM130-SQSTM1. Described as above. In a few lines:
as §1

The test system of test [3] is A549-TP53BP1-CLTA. Described as above. In a few lines:
as §1

Test [4] deals with A549-TUBA1B-RELA. Described as above. Put shortly:
as §1

Test [5] concerns HepG2-TP53BP1-CLTA. The description is as above. In a few lines:
as §1

Test [6] relates to A549-ACTB-RAB5A. Put plainly: phenotypically active (imaging signature differs from DMSO and reproducible) at any of 0.3-9 uM (binary (1 = active, 0 = inactive)); higher = active. Put shortly: as §1
Another test has as its system A549-CANX-COX4. The test is described as above. In a few lines:
as §1

Test [7] has as its system A549-GM130-SQSTM1. The description is as above. In a few lines: as §1
Test [8] deals with A549-TP53BP1-CLTA. The description is as above. In a few lines: as §1
Test [9] concerns A549-TUBA1B-RELA. Described as above. Put shortly: as §1
For the next test, the system named is HepG2-ACTB-RAB5A. The description is as above. In a few lines:
as §1

A further test concerns HepG2-CANX-COX4. Described as above. In a few lines: as §1
In another test the test system is HepG2-GM130-SQSTM1. The description is as above. Put shortly:
as §1

For test [10], the system named is HepG2-TP53BP1-CLTA. The test is described as above. Put shortly:
as §1

For the next test, the system named is HepG2-TUBA1B-RELA. Described as above. In a few lines:
as §1

For another test, the system named is WPMY1-ACTB-RAB5A. Described as above. Put shortly: as §1
For a further test, the system named is WPMY1-CANX-COX4. The test is described as above. Put shortly: as §1
The test system of another test is WPMY1-GM130-SQSTM1. The description is as above. In a few lines: as §1
A further test has as its system WPMY1-TP53BP1-CLTA. The description is as above. In a few lines:
as §1

The subject of the next test is WPMY1-TUBA1B-RELA. The test is described as above. In a few lines:
as §1

Each structure is given as a SMILES string. Bounds are passed on as bounds.

Take `CC[C@@H]1C=CC=CC[C@H](C)[C@@H](O)[C@](C)(O)C(=O)[C@H](C)[C@@H](O)[C@H](C)C(=O)[C@H](C)[C@@H](O)[C@H](C)C=CC(=O)O[C@H]2[C@@H](C)[C@@H](CC1)O[C@@]1(CC[C@@H](C)[C@@H](C[C@H](C)O)O1)[C@@H]2C` [Oligomycin A]: the “lowest phenotypically active concentration” value in the test on A549-ACTB-RAB5A [1], in the test on A549-GM130-SQSTM1 [2], in the test with A549-TP53BP1-CLTA [3], with A549-TUBA1B-RELA [4] and in the test on HepG2-TP53BP1-CLTA [5] was ≤ 0.3 µM throughout. Besides, the phenotypically active in the test on A549-ACTB-RAB5A [6], with A549-CANX-COX4, with A549-GM130-SQSTM1 [7], in the test on A549-TP53BP1-CLTA [8], in the test on A549-TUBA1B-RELA [9] and with HepG2-ACTB-RAB5A was 1 (active) in each case. For the same compound, the phenotypically active with HepG2-CANX-COX4 is 1 (active); in the test on HepG2-GM130-SQSTM1, 1 (active); with HepG2-TP53BP1-CLTA [10], 1 (active); in the test on HepG2-TUBA1B-RELA, 1 (active); in the test on WPMY1-ACTB-RAB5A, 0 (inactive); with WPMY1-CANX-COX4, 1 (active). In addition, the phenotypically active with WPMY1-GM130-SQSTM1, in the test with WPMY1-TP53BP1-CLTA and in the test on WPMY1-TUBA1B-RELA was 0 (inactive) in each case.

`COc1ccc(N(C(=O)Oc2c(C)cccc2C)c2ccnc(Nc3ccc(N4CCN(C)CC4)cc3)n2)c(OC)c1`: the “lowest phenotypically active concentration” value turned out to be 1 µM in the test on A549-ACTB-RAB5A [1]; 1 µM with A549-GM130-SQSTM1 [2]; 3 µM in the test on A549-TP53BP1-CLTA [3]; 1 µM in the test on A549-TUBA1B-RELA [4]; 1 µM in the test with HepG2-TP53BP1-CLTA [5]. Besides, the phenotypically active in the test with A549-ACTB-RAB5A [6], in the test on A549-CANX-COX4, with A549-GM130-SQSTM1 [7], in the test with A549-TP53BP1-CLTA [8], in the test on A549-TUBA1B-RELA [9] and in the test with HepG2-ACTB-RAB5A was 1 (active) throughout. Further, the phenotypically active was 1 (active) in the test with HepG2-CANX-COX4; 1 (active) with HepG2-GM130-SQSTM1; 1 (active) in the test with HepG2-TP53BP1-CLTA [10]; 1 (active) in the test with HepG2-TUBA1B-RELA; 1 (active) with WPMY1-ACTB-RAB5A; 0 (inactive) in the test on WPMY1-CANX-COX4. The phenotypically active with WPMY1-GM130-SQSTM1 is 0 (inactive); in the test on WPMY1-TP53BP1-CLTA, 1 (active); in the test with WPMY1-TUBA1B-RELA it was 0 (inactive).

As to `COc1ccc2c(c1)/C(=C/c1c[nH]cn1)C(=O)N2`, the “lowest phenotypically active concentration” value with A549-ACTB-RAB5A [1], in the test with A549-GM130-SQSTM1 [2], with A549-TP53BP1-CLTA [3], in the test on A549-TUBA1B-RELA [4] and with HepG2-TP53BP1-CLTA [5] was 1 µM in each case. The phenotypically active in the test with A549-ACTB-RAB5A [6], with A549-CANX-COX4, with A549-GM130-SQSTM1 [7], in the test with A549-TP53BP1-CLTA [8], with A549-TUBA1B-RELA [9] and with HepG2-ACTB-RAB5A was 1 (active) each time. Also, the phenotypically active in the test on HepG2-CANX-COX4, in the test with HepG2-GM130-SQSTM1, in the test with HepG2-TP53BP1-CLTA [10], in the test on HepG2-TUBA1B-RELA, with WPMY1-ACTB-RAB5A and in the test with WPMY1-CANX-COX4 was 1 (active) each time. For the same compound, the phenotypically active with WPMY1-GM130-SQSTM1, in the test on WPMY1-TP53BP1-CLTA and in the test on WPMY1-TUBA1B-RELA was 1 (active) in each case.

As for `C[C@@H]1CC[C@H]2[C@@H](C)C(=O)O[C@@H]3O[C@@]4(C)CC[C@@H]1[C@]32OO4` [Artemisinin], the “lowest phenotypically active concentration” value was 3 µM in the test on A549-ACTB-RAB5A [1]; 3 µM in the test on A549-GM130-SQSTM1 [2]; 3 µM in the test with A549-TP53BP1-CLTA [3]; ≤ 0.3 µM with A549-TUBA1B-RELA [4]; 1 µM with HepG2-TP53BP1-CLTA [5]. The phenotypically active was 1 (active) with A549-ACTB-RAB5A [6]; 0 (inactive) in the test on A549-CANX-COX4; 1 (active) with A549-GM130-SQSTM1 [7]; 1 (active) in the test with A549-TP53BP1-CLTA [8]; 1 (active) with A549-TUBA1B-RELA [9]; 1 (active) with HepG2-ACTB-RAB5A. Further, the phenotypically active in the test with HepG2-CANX-COX4 is 0 (inactive); in the test on HepG2-GM130-SQSTM1 it was 1 (active); in the test with HepG2-TP53BP1-CLTA [10], 1 (active); with HepG2-TUBA1B-RELA it was 1 (active); in the test on WPMY1-ACTB-RAB5A, 1 (active); in the test with WPMY1-CANX-COX4 it was 1 (active). The phenotypically active in the test on WPMY1-GM130-SQSTM1, with WPMY1-TP53BP1-CLTA and with WPMY1-TUBA1B-RELA was 1 (active) each time.

For `CC[C@@H](CO)NC(=O)[C@@H]1C=C2c3cccc4c3c(cn4C)C[C@H]2N(C)C1` [methysergide], the “lowest phenotypically active concentration” value in the test with A549-GM130-SQSTM1 [2] was found to be 9 µM. In addition, the phenotypically active with A549-ACTB-RAB5A [6] is 0 (inactive); with A549-CANX-COX4, 0 (inactive); in the test with A549-GM130-SQSTM1 [7], 1 (active); in the test with A549-TP53BP1-CLTA [8], 0 (inactive); in the test with A549-TUBA1B-RELA [9] it was 0 (inactive); in the test with HepG2-ACTB-RAB5A, 0 (inactive). The phenotypically active in the test with HepG2-CANX-COX4, in the test with HepG2-GM130-SQSTM1, in the test with HepG2-TP53BP1-CLTA [10], with HepG2-TUBA1B-RELA, with WPMY1-ACTB-RAB5A and with WPMY1-CANX-COX4 was 0 (inactive) each time. In addition, the phenotypically active in the test on WPMY1-GM130-SQSTM1, in the test with WPMY1-TP53BP1-CLTA and in the test with WPMY1-TUBA1B-RELA was 0 (inactive) in each case.
